The values below come from PubChem BioAssay AID602346 (Broad Institute, 2012).

The inhibition is the relative decrease from the control value, in per cent.

SMILES strings stand for the structures. The whole screen tested about 340,000 compounds, of which about 1,200 (0.35%) were called active. This is one part of a sample in which actives are shown more often than they occur. Cut-off read from the data, not from the text of the source: active = inhibition above about 50% (passing the limit was not always enough); inconclusive = no clear call, values can overlap the other calls; inactive = below about 31%.

This experiment is described as follows: blockers of Vif multimerization in cells – imaging, HEK293T, single point, primary screen (AID 602346). The following applies: Vif self-association by quenched fluorescence, 24 h, at 7.49 µM, active compounds read high.
Turning to `Cc1ccc(-c2cnc(C(O)c3cc(Cl)cc(Cl)c3)[nH]2)cc1` (stereo not given), the inhibition is -6.84% (inactive).
Regarding `CN(C)CCNC(=O)c1ccc(-c2cn3c(-c4ccc(Oc5ccccc5)cc4)cnc3cn2)cc1`, the inhibition is 1.97% (inactive).
Then `NC(Cc1ccc(F)cc1)c1csc(Nc2nncc3ccccc23)n1` (stereo not given), with -17.9% (inactive).
As to `COc1ccc(-c2ccc(C(=O)NC(C)C)c3occc23)c(C)c1`, the inhibition is -26.1% (inactive).
Then `CCOC(=O)c1nc(Nc2ccc(C(=O)OC)cc2)c2ccccc2n1`, with 99.4% (active); and `COc1ccccc1N1CCN(Cc2cc(OC)c3c(c2)OCO3)CC1`, with -1.02% (inactive); and `CN(C)C(=O)c1cccc(-c2cnc3sc(NCc4ccc5c(c4)OCO5)nn23)c1`, with -12% (inactive).
Then `COc1cc(OC)cc(C(=O)N[C@H](C(=O)Nc2nc3ccccc3[nH]2)C(C)C)c1`, with 116% (active); and `N#Cc1c(N)n(CCOC(=O)c2ccc(Cl)cc2)c2nc3ccccc3nc12`, with -17.3% (inactive).
`Cc1nc2c(OCc3cccc(Cl)c3)cccn2c1N(C)CC1CC1`: the inhibition was -11.2% (inactive).
For the molecule `COc1ccc(C(=O)N[C@H](C(=O)NCc2ccccc2)C(C)C)cc1`, the inhibition is 4.63% (inactive).
As for `C=CCn1nc(C(=O)OCC)cc1-c1sc(NC(=O)c2ccccc2)nc1C`, the inhibition is -3.36% (inactive).
`CN1CCN(/N=C/c2ccc(-c3ccc([N+](=O)[O-])cc3)o2)CC1`: the inhibition was -7.47% (inactive).
The figure for `COCC(=O)Nc1c(I)c(C(=O)NCC(O)CO)c(I)c(C(=O)N(C)CC(O)CO)c1I` (stereo not given) is -1.59% (inactive); for `Cn1c(NC(=O)c2ccccc2)nc2ccccc21` it is -0.44% (inactive); for `CC(C)Oc1ccc(CN2CCC2(C)C(=O)NCc2ccc(C(F)(F)F)cc2)cc1` (stereo not given) it is -4.01% (inactive).
For `CCC(CO)Oc1cc(NC(=O)c2cccc(F)c2)c2ncn(C(C)C)c2c1` (stereo not given), the inhibition is -4.4% (inactive).
Then `COC(=O)NNC1=CC(=O)CC(C)(C)C1`, with 7.17% (inactive).
On to `Cc1cccc(C)c1Cn1c(C)c(C(=O)NCc2cccc(Cl)c2)sc1=O`, for which the inhibition is -0.663% (inactive).
The figure for `COc1ccc(-c2nn(-c3ccccc3)cc2/C=C\C(=O)N2CCOCC2)cc1[N+](=O)[O-]` is 1.35% (inactive); for `COc1ccc(-c2nn(-c3ccccc3)cc2C(=O)Nc2nccs2)cc1OC` it is 52.9% (active); for `Oc1cccc2cc(-c3ccncc3)cnc12` it is 11.1% (inactive).
On to `CCOC(=O)[C@H]1Nc2ccc(Cl)cc2[C@@H]2[C@H]1C1CC(c3ccccc31)N2C(=O)OCc1ccccc1` (stereo not given in full), for which the inhibition was 2.38% (inactive).
The figure for `Cc1nccn1-c1ccc(NC(=O)[C@H]2O[C@@H](n3cnc4c(N)ncnc43)[C@H](O)[C@@H]2O)cc1` is 14.6% (inactive).
Then `CCc1nc2c(OCc3ccc(C(F)(F)F)cc3)cccn2c1N(C)C(=O)CC(C)C`, with -5.03% (inactive).
Then `Cc1ccccc1OCCOc1ccc([N+](=O)[O-])cc1/C=N/n1cnnc1`, with 69.4% (active); and `COc1ccccc1CNC(=O)c1cc(-c2cc(Cl)ccc2C)n[nH]1`, with 20.2% (inactive); and `O=C(CSCc1ccc(Br)cc1)Nc1ccc(S(=O)(=O)N2CCCCCC2)cc1`, with -7.79% (inactive).
For the molecule `O=c1[nH]c(=O)n(Cc2ccco2)c2c1C(C(F)(F)F)(C(F)(F)F)N=C(c1ccco1)N2`, the inhibition is 51.3% (active).
Then `COc1ccc(O)c(C(=O)c2cnc3c(c2)c(-c2ccc(F)cc2)c(C#N)c(=O)n3C)c1`, with 1.06% (inactive).
For `CC(=O)c1ccc(Nc2nc(C(N)c3ccccc3)cs2)cc1` (stereo not given), the inhibition was -5.96% (inactive).
The figure for `Cc1nc2c(OCc3ccc(Cl)cc3)cccn2c1N(C)Cc1cccs1` is -12.4% (inactive); for `COc1ccc(C2CC(c3ccccc3)=NN2C(=O)c2ccc(Cl)c([N+](=O)[O-])c2)cc1` (stereo not given) it is 89.1% (active); for `Cc1ccc(NC(=O)Cn2nnc(C(=O)NCc3ccco3)c2N)c(C)c1` it is -2.06% (inactive).
Take `CCCCC[C@@H]1C=C(C(=O)OCC)[C@H](c2ccccc2)N1S(=O)(=O)c1ccc(C)cc1`: the inhibition was 3.46% (inactive).
Then `CCCCN(C=O)c1c(CC)nc2c(OCCC3CCCCC3)cccn12`, with -3.38% (inactive); and `O[C@H]1C[C@H](c2ccc(Cl)cc2)N(Cc2cccs2)C[C@@H]1n1cc(C2CC2)nn1`, with -12.7% (inactive); and `CC(C)OC(=O)c1ccc(NCc2cc(O)ccc2O)cc1Cl`, with 55.2% (active).
The figure for `COc1cccc(-c2cnc3c(NC(C)=O)cc(-c4cccc(NC(C)=O)c4)cn23)c1` is -4.77% (inactive).
For `CCC(=O)Nc1ccc(S(=O)(=O)Nc2c(NC)c3ccccc3oc2=O)cc1`, the inhibition was -6.99% (inactive).
The figure for `Cc1ccc(O)c(CNc2nc3ccccc3[nH]2)c1` is -2.01% (inactive).
Then `CN(C)CCCn1c(N)c(C#N)c2nc(C#N)c(C#N)nc21`, with 52.6% (active).
The figure for `CN(C(=O)CN1CCN(c2cc(-c3ccc(OCc4ccccc4)cc3)ncn2)CC1)c1ccccc1` is -17.3% (inactive).
Turning to `CC(Oc1cccc(NC(=O)c2cccs2)c1)C(=O)c1ccccc1` (stereo not given), the inhibition was 12.5% (inactive).
Take `CCc1ccc(OCC(=O)NCC(c2ccc(Cl)cc2)N2CCCCC2)cc1` (stereo not given): the inhibition is 58.2% (active).
The figure for `COc1ccc(CNC(=O)[C@H](Cc2c[nH]c3ccccc23)NC(C)=O)cc1OC` is -6.67% (inactive).
On to `O=C(CCCN1C(=O)C(c2ccccc2)Oc2cccnc21)Nc1ccccc1Br` (stereo not given), for which the inhibition was 6.43% (inactive).
Turning to `Cc1ccc(C(=O)Nc2nc3ccc(Cl)cc3s2)o1`, the inhibition is -31.1% (inactive).
Then `Cc1cc2nc(-c3ccc(Cl)cc3)c(Cc3cccc(F)c3)n2c(C)c1Br`, with 16.2% (inactive).
Then `O=C(NCc1cccnc1)c1cc(C2CCCCN2C(=O)CCc2ccccc2)on1` (stereo not given), with -0.0335% (inactive); and `COc1ccc(Cc2nnc(SCC(=O)Nc3ccc(C)c(C)c3)o2)cc1OC`, with 3.15% (inactive); and `NS(=O)(=O)c1ccc(-c2ccc(/C=C3\SC(=O)NC3=O)o2)cc1`, with 55.8% (active).
The figure for `CCOC1=C2[C@H]([C@H]3C(=O)N(c4ccccc4)C(=O)[C@H]3C1)[C@@H](c1ccccc1)N(S(=O)(=O)c1ccc(C)cc1)[C@H]2c1ccccc1` is 6.5% (inactive); for `CC(C)=CCc1c(O)c(CC=C(C)C)c2occ(-c3ccc(O)cc3)c(=O)c2c1O` it is 6.99% (inactive); for `COc1ccc(CN(C)C(=O)Cc2ccsc2)c(OC)c1OC` it is -9.61% (inactive).
For the molecule `N#Cc1cc([N+](=O)[O-])ccc1Oc1cccc(/C=N/NC(=O)c2ccc(Cl)cc2)c1`, the inhibition is -18.6% (inactive).
`COc1ccc(CC(N)c2csc(NC(=O)Nc3ccc(C(C)C)cc3)n2)cc1` (stereo not given): the inhibition was -7.74% (inactive).
The figure for `CC(C)=CCc1ccc(O)c(=O)cc1C(C)C` is 114% (active); for `Cc1ccc2[nH]c(=O)c(-c3nc4c(C)cccn4c3NCc3ccco3)cc2c1` it is -12.9% (inactive); for `COc1ccccc1C(C)NC(=O)Cc1ccsc1` (stereo not given) it is 98.8% (active).
Then `CC(C)N=C1CCCC1C(=S)SSC(=S)C1CCCC1=NC(C)C` (stereo not given), with 0.152% (inactive); and `CC12CCC(=O)C=C1CCC1C2C(O)CC2(C)C1CCC2(O)C(O)CO` (stereo not given), with 24% (inactive); and `C[C@@H]1CN([C@@H](C)CO)S(=O)(=O)c2ccc(C#Cc3cccc(F)c3)cc2O[C@H]1CN(C)S(=O)(=O)c1cn(C)cn1`, with -26.5% (inactive).
Then `COC(=O)c1ccc(COc2ccc(/C=N/NC(=O)C(=O)Nc3ccc(OC)cc3)cc2OC)o1`, with 4.89% (inactive); and `CN(c1ccccc1)S(=O)(=O)c1cc(C(=O)Nc2nc3ccccc3[nH]2)ccc1Cl`, with -13.9% (inactive); and `CC(C)n1cnc2c(NCc3ccccc3)cc(OCC3CCN(C)CC3)cc21`, with 78.2% (active).
`CN(C)C(=O)CCc1ccc2c3c([nH]c2c1)[C@]1(C)[C@@H](C(=O)N2CCCCC2)C[C@H](CC(=O)NCCC2=CCCCC2)C(=O)N1CC3`: the inhibition is 71.8% (active).
With `CCC(CO)Oc1cc(NC(=O)c2cccc3ccccc23)c2ncn(C(C)C)c2c1` (stereo not given), the inhibition was 1.25% (inactive).
Then `COc1ccc(-c2ccc(C(=O)NCCN3CCOCC3)c3occc23)c(C)c1`, with -8.68% (inactive); and `CCN(CC)CCN(C(=O)c1ccc2c(c1)CCCC2)c1nc2c(OC)cccc2s1`, with -7.26% (inactive).
Then `CCOP(=O)(OCC)C(Cc1ccccc1)N=C(c1ccccc1)c1ccccc1` (stereo not given), with -3.63% (inactive); and `CCOC(=O)c1cc(-c2sc(NC(=O)c3ccccc3)nc2C)n(Cc2ccccc2)n1`, with -2.32% (inactive).
Then `O=C(NCc1cccc(Cl)c1)C1=CC=CN2CCS(=O)(=O)N=C12`, with 52.6% (active); and `COc1ccc(-c2cc(NC=O)c3ncc(-c4cc(OC)c(OC)c(OC)c4)n3c2)c(OC)c1`, with 21.8% (inactive).
As to `O=C(COC(=O)/C=C/c1ccc(Br)o1)Nc1cccc(S(=O)(=O)N2CCOCC2)c1`, the inhibition is 72.1% (active).
The figure for `COc1ccc(C(C#N)=C2C=CC(=NO)c3ccccc32)cc1` is 24.3% (inactive).
Take `COc1cccc(CNc2nc3cc(-c4csc5ccccc45)sc3c(=O)n2C)c1`: the inhibition is -4.94% (inactive).
The figure for `CCN(CC)CCCC(C)n1c2nc(=O)[nH]c(=O)c-2nc2cc(Cl)ccc21` (stereo not given) is 128% (active); for `CCOCC(=O)Nc1cc(OC)c(Cl)cc1OC` it is -3.02% (inactive).
For the molecule `COc1ccc(C2=NN(C(=O)c3cccnc3)C(c3ccccc3)C2)cc1` (stereo not given), the inhibition was -3.05% (inactive).
The figure for `Cn1c(/C(C#N)=C2/CCCCCN2)nc2ccccc21` is 5.07% (inactive); for `O=C(NCc1cccnc1)Nc1ccccc1F` it is 20.3% (inactive).
Regarding `CCCc1ccc(OCc2ccc(C(=O)N/N=C/c3cccc([N+](=O)[O-])c3)o2)c(OC)c1`, the inhibition was 53.7% (active).
Then `CCOC(=O)C(=Cc1ccccc1)C(=O)c1ccccc1`, with -5.2% (inactive); and `COc1ccc(-c2ccc(CN3C(CC(C)C)C(=O)N(Cc4cn(CC5CCCCC5)nn4)CCS3(=O)=O)cc2)cn1` (stereo not given), with -4.05% (inactive).
